Several values for one entry are separate records, joined by “and”; a condition that tells them apart may be missing. Equal entries are not always repeated. The whole screen tested about 340,000 compounds, of which about 2,300 (0.68%) were called active. No stated cut-off is given here; in the data, active means growth rescue above about 28% (passing the limit was not always enough); inconclusive means no clear call, values can overlap the other calls. This excerpt belongs to a sample that is enriched for actives.
Assay: rescue of yeast from PfHsp40 toxicity, primary screen, S. cerevisiae, ATP luminescence (AID 504582);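 further: yeast W303a lacking pdr1 and pdr3 grown in galactose medium; growth measured after three days at 30 °C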
Conditions: S. cerevisiae expressing PfHsp40, growth rescue, at 12.5 µM, active compounds read high
For `CCC(O)CNc1nc(-n2nc(C)cc2C)nc2sc3c(c12)CC(C)(C)OC3` (configuration not stated), the growth rescue was 0.423% (inactive). For `COc1ccc(CNC(=O)C2CCN(C(=O)c3ccco3)CC2)cc1`, the growth rescue was 0.344% (inactive). For `Nc1ccc(C(=O)Nc2ccccc2N)cc1`, the growth rescue was 0.192% (inactive). In the case of `CCOc1cc(/C=C(/C#N)c2ccc(Cl)cc2)cc(Cl)c1OCC(=O)O`, the growth rescue was -0.745% (inactive). In the case of `CC1(C)CN(c2ccc(-c3ccnc4ncnn34)cc2)C1=O`, the growth rescue was -1.84% (inactive). In the case of `O=C(Nc1ccc2sc3ccccc3c(=O)c2c1)c1ccccc1Cl`, the growth rescue was -0.178% (inactive). For `Cc1ccccc1NC(=O)C1CCCN(C(=O)NCc2ccccc2)C1` (configuration not stated), the growth rescue was -1.16% (inactive). In the case of `COc1ccccc1CNC(=O)C1CCN(C(=O)[C@@H]2Cc3ccccc3CN2)CC1`, the growth rescue was -0.254% (inactive). For `CCCC1CCC(=NNC(=S)NCCc2ccccc2)CC1` (configuration not stated), the growth rescue was 1.29% (inactive). With `COc1cc(NC(=O)COc2ccccc2Cl)ccc1NC(=O)C(C)C` the growth rescue was 1.17% (inactive). For `CCOC(=O)c1c(NC(=O)NC(C)(C)C)sc2c1CCN(C)C2`, the growth rescue was -1.54% (inactive). With `COc1ccc(-c2nc3ccccc3c(=O)n2CCc2ccc(O)cc2)cc1` the growth rescue was 31.2% (active). For `Cc1nc(C(=O)N2CCCC(C(=O)c3ccc(Cl)cc3)C2)cs1` (configuration not stated), the growth rescue was -0.97% (inactive). In the case of `C/C(Cn1nnc2ccccc21)=N\OC(=O)c1cc(F)c(F)cc1Cl`, the growth rescue was 0.415% (inactive). With `O=C(CN1CCCC1)Nc1sc2c(c1C(=O)Nc1ccccc1)CCCC2` the growth rescue was 0.179% (inactive). With `O=C(CN1C(=O)NC2(CCCC2)C1=O)Nc1ccc(F)c(F)c1F` the growth rescue was -0.549% (inactive). In the case of `Cc1ccsc1/C=N/n1c(=S)[nH]nc(C)c1=O`, the growth rescue was -0.774% (inactive). In the case of `COC(=O)[C@@H]1C[C@@]2(O)[C@H](O)[C@H](O)[C@H](O)C[C@H]2N1Cc1ccc(C)s1`, the growth rescue was -1.59% (inactive). For `COc1ccccc1/C=C1\SC(=O)N(CCC(=O)N(C)C2CCS(=O)(=O)C2)C1=O` (configuration not stated), the growth rescue was -0.442% (inactive). With `O=C1C(C=NCC2CCCO2)=C(O)c2ccccc21` (configuration not stated) the growth rescue was 0.444% (inactive). With `CC(C)(C)NC(=O)c1ccc(Cn2cc(C(F)(F)F)ccc2=O)cc1` the growth rescue was -0.625% (inactive). With `CCC(C)N(C)C1CCN(C(=S)Nc2ccc(OC)cc2)CC1` (configuration not stated) the growth rescue was 0.96% (inactive). In the case of `O=C(NNC(=O)c1ccccc1O)c1ccccc1O`, the growth rescue was 68% (active). With `COc1ccc(C(=O)NC(=S)NNC(=O)c2c(-c3ccccc3)noc2C)cc1` the growth rescue was 42.1% (active). For `Cc1ccc2c(c1)N(CC(=O)NCCCN1CCCCC1)C(=O)c1cccnc1O2`, the growth rescue was -0.596% (inactive). For `Cc1cccc(-c2nc(Nc3ccc(O)cc3)c3ccccc3n2)c1`, the growth rescue was 101% (active). In the case of `COc1ccc(OCc2ccc(-c3nc4ccccc4c(=O)n3N)o2)cc1`, the growth rescue was 0.704% (inactive). For `Cn1cncc1C#Cc1c(-c2ccsc2)sc2ccccc12`, the growth rescue was 311% (active). For `COc1ccc(CCNC(=O)COC(=O)c2cnc(Cl)c(Cl)c2)cc1`, the growth rescue was -2.56% (inactive). In the case of `COc1ccc(NC(=O)COC(=O)c2ccncc2)c(OC)c1`, the growth rescue was -0.471% (inactive). For `CCC1CCCCN1CCNC(=O)c1[nH]c(C)c(C(C)=O)c1C` (configuration not stated), the growth rescue was -0.34% (inactive). With `C/C(=N\NC(=O)c1ccc(NS(=O)(=O)c2cccs2)cc1)c1ccc2ccccc2c1` the growth rescue was -0.368% (inactive). For `CC(=O)c1ccc(S(=O)(=O)Nc2ccc(C(=O)NCC(c3ccccc3)N(C)C)cc2)cc1` (configuration not stated), the growth rescue was 0.039% (inactive). With `Cc1ccc2c(c1)N(C(=O)CCC(=O)NCc1cccnc1)CCO2` the growth rescue was -1.04% (inactive). With `COc1ccc2c(c1)c1ncn(Cc3ccccn3)c(=O)c1n2C` the growth rescue was -0.652% (inactive). In the case of `O=c1c2ccccc2ccc2ccc(P(=O)(O)O)cc12`, the growth rescue was -0.021% (inactive). For `CC(C)(C)NC(=O)C(c1ccc(Cl)cc1)N(CCO)C(=O)c1snc(C(N)=O)c1N` (configuration not stated), the growth rescue was -0.519% (inactive). In the case of `Cc1cccc(NC(=O)Nc2cccc(Oc3c(F)c(F)c(F)c(F)c3F)c2)c1`, the growth rescue was -0.315% (inactive). With `O=C(OCC(=O)c1cccs1)c1ccc([N+](=O)[O-])o1` the growth rescue was -1.26% (inactive). For `Cn1c(=O)n(C)c2cc(CNc3ccc(N4CCOCC4)c(C(=O)O)c3)ccc21`, the growth rescue was -0.489% (inactive). In the case of `Cc1onc(-c2ccccc2)c1C(=O)Nc1ccccc1C#N`, the growth rescue was -0.716% (inactive) and 0.99% (inactive). For `O=[N+]([O-])/C=C1\CCCCCN1`, the growth rescue was 0.302% (inactive). In the case of `CCNC(=O)N1CCCC(C(=O)c2ccc(-c3ccccc3)cc2)C1` (configuration not stated), the growth rescue was 173% (active). For `CCOC(=O)N1CCN(CC(=O)n2c(C)c(C)c3ccccc32)CC1`, the growth rescue was 1.25% (inactive). In the case of `COC(=O)C1(C)NC(c2ccccc2OC)C2C(=O)N(c3ccccc3)C(=O)C21` (configuration not stated), the growth rescue was -1.44% (inactive). With `COc1cccc(-n2c(SCC(=O)c3c[nH]c4ccccc34)nc3ccccc3c2=O)c1` the growth rescue was -1.82% (inactive). In the case of `COc1ccnc(Oc2ccccc2)c1-c1ncn[nH]1`, the growth rescue was -2.24% (inactive). With `Cc1ccc(NC(=O)COc2ccc(/C=N\NC(=O)c3cccnc3)cc2)cc1C` the growth rescue was -0.012% (inactive). For `Cc1ccc(C(=O)N2CC(=O)Nc3ccc(F)cc3C2c2ccc(F)cc2)cc1` (configuration not stated), the growth rescue was 1.27% (inactive). With `O=C(COC(=O)c1ccc([N+](=O)[O-])o1)NC12CC3CC(CC(C3)C1)C2` the growth rescue was 364% (active). With `COC(=O)Cc1ccc(NC(=S)NCc2ccco2)cc1` the growth rescue was -0.043% (inactive). In the case of `Cc1cc(N=Nc2ccc3ccccc3c2)ccc1O`, the growth rescue was 91.3% (active). With `CCCc1nc2sc3c(c2c(=O)n1NC(=O)CCCl)CCCC3` the growth rescue was -0.355% (inactive). In the case of `S=c1c2[nH]cnc2ncn1CCSc1ncnc2nc[nH]c12`, the growth rescue was -2.56% (inactive). For `Cn1c(C(=O)OC(C(=O)NC2CCCCC2)c2ccccn2)cc2sccc21` (configuration not stated), the growth rescue was 1.92% (inactive). In the case of `Cc1ccccc1NCC(=O)N/N=C\c1ccc([N+](=O)[O-])s1`, the growth rescue was 406% (active). For `O=C(Nc1ccccc1C(=O)O)c1cc(S(=O)(=O)N2CCCCC2)cs1`, the growth rescue was 0.561% (inactive). For `Cc1cc(C(=O)NCCc2ccc(Cl)cc2)n(-c2ccccc2)n1`, the growth rescue was 0.0165% (inactive). With `O=C(COc1ccccc1F)Nc1nc(-c2ccccn2)cs1` the growth rescue was 398% (active). In the case of `O=C(Cn1cnc2c(nnn2-c2ccccc2)c1=O)N1CCC(Cc2ccccc2)CC1`, the growth rescue was -0.205% (inactive). In the case of `COc1cc(NC(=O)CSc2ccc(-c3cccnc3)nn2)cc(OC)c1`, the growth rescue was -0.74% (inactive). For `CCCCNC(=S)N/N=C1\CCCCc2ccccc21`, the growth rescue was 63.9% (active). For `CCOC(=O)c1ccccc1NC(=O)COC(=O)CCC(=O)N1CCOCC1`, the growth rescue was -0.942% (inactive). In the case of `Cc1ccc2c(c1)C(c1ccccc1)N(C(=O)c1ccc(S(=O)(=O)N3CCOCC3)cc1)CC(=O)N2` (configuration not stated), the growth rescue was 72.7% (active). For `Cc1c(C(=O)N(C)CCc2cnn(C)c2)oc2c(F)cccc12`, the growth rescue was 6.8% (inactive). In the case of `CC(Sc1nnc(-c2cccs2)n1C1CC1)C(=O)NCC1CCCO1` (configuration not stated), the growth rescue was -0.606% (inactive). With `CCCc1nc(SCC(=O)Nc2ccc(S(=O)(=O)N(C)C)cc2)c2ccccc2n1` the growth rescue was 56.5% (active). With `COc1ccc(OC)c(NC(=O)c2ccc3c(c2)C(=O)N(c2ccc(OC(C)=O)cc2)C3=O)c1` the growth rescue was -0.414% (inactive). For `CCCCC(=O)NC(c1ccc(OC)c(OC)c1)c1ccc2cccnc2c1O` (configuration not stated), the growth rescue was 222% (active). With `O=C(/C=C/c1ccccc1[N+](=O)[O-])OCC(=O)N1CCCC1` the growth rescue was 48.9% (active). In the case of `C#CCOCCOCCOCCNc1nc(N2CCN(C(=O)CCCCCCCCCCNC(=O)[C@H]([C@@H](C)CC)n3cc(CCCCN=C(N)N)nn3)CC2)nc(N2CCN(C(=O)CCCCCCCCCCNC(=O)[C@H](CO)n3cc(CCCSC)nn3)CC2)n1`, the growth rescue was 29.5% (active). With `CCc1ccccc1N(CC(=O)N1CCN(c2ccccc2F)CC1)S(C)(=O)=O` the growth rescue was 0.191% (inactive). For `Oc1ccc(Br)cc1/C=N/Nc1ccccn1`, the growth rescue was 246% (active). With `CC(C)C[C@@H](COc1ccccc1)N1CCN(CC(C)C)CCC1=O` the growth rescue was 0.09% (inactive). In the case of `CC(=O)Nc1nc(N(C)C)nc(N(C)C)n1`, the growth rescue was 1.85% (inactive). With `COC(=O)c1nc(NC(=O)c2ccccc2)n[nH]1` the growth rescue was -0.423% (inactive). In the case of `O=c1[nH]c2cccnc2n(CCNc2ncc(C(F)(F)F)cc2Cl)c1=O`, the growth rescue was -1.76% (inactive). In the case of `O=C(NN=Cc1ccccc1)c1ccccc1`, the growth rescue was 0.391% (inactive). For `O=C(COC(=O)c1ccc(Br)o1)NC12CC3CC(CC(C3)C1)C2`, the growth rescue was 4.21% (inactive). With `COc1ccccc1C(=O)NN1C(=O)C2C3C=CC(O3)C2C1=O` (configuration not stated) the growth rescue was 0.742% (inactive). For `CCOc1ccc(S(=O)(=O)n2ccnc2)c2ccccc12`, the growth rescue was -0.0665% (inactive). For `O=C1CN(C(=O)c2cc(F)cc(F)c2)c2ccccc2N1`, the growth rescue was -0.198% (inactive). In the case of `CC(C)(C)CC(C)(C)NCC(O)COCCOc1ccc(Br)cc1` (configuration not stated), the growth rescue was 0.077% (inactive). For `COc1ccc(-c2cc(C(=O)NCCCN3CCOCC3)no2)cc1`, the growth rescue was 0.263% (inactive). In the case of `Cc1ccc(-c2nn(C(C)(C)C)c3ncnc(N)c23)cc1`, the growth rescue was 263% (active). In the case of `CC(=NCc1ccc2c(c1)OCO2)c1c(O)[nH]c(=O)[nH]c1=O`, the growth rescue was -0.437% (inactive). With `CCOc1ccc(-c2ccc(SCC(=O)N3CCOCC3)nn2)cc1` the growth rescue was -0.865% (inactive). For `CN(Cc1ccc(F)cc1)C(=O)CN1C(=O)c2ccccc2S1(=O)=O`, the growth rescue was -1.04% (inactive). With `COc1ccccc1/C=N/N1CCN(Cc2ccccc2Cl)CC1` the growth rescue was -1.43% (inactive). For `Cc1ccccc1OCC(=O)Nc1ccc(N2CCN(C(=O)C(C)C)CC2)c(Cl)c1`, the growth rescue was 48.8% (active). In the case of `O=C(OCc1ccc(-c2ccccc2)cc1)c1cccc(O)c1`, the growth rescue was 179% (active). In the case of `N#Cc1c(C(F)(F)F)cc(-c2cccs2)nc1N1CCCCC1`, the growth rescue was -0.0675% (inactive).

From PubChem BioAssay AID504582 (Broad Institute, 2011)
